# In the library only some 14% were active in any assay of this set; here they are far more common.
# Sm TGR block = blocks Schistosoma mansoni thioredoxin glutathione reductase | Q962Y6 | purified TGR, DTNB reduction, TNB absorbance 405 nm | Potency, µM (top dose mostly 114 µM), inactives show top-dose activity change, negative = inhibition, hits mostly inhibitors | actives 3% (n = 360,000) | AID 485364; note: potency is the fitted concentration of half-maximal effect; nearly all actives have a fitted effect of over 60% in size
#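 First, TGR (20 nM dispensed) and NADPH were mixed with compound. Second, a 15 min room-temperature incubation followed. Third, further NADPH and then DTNB were added to start the reaction. Finally, TNB absorbance was monitored kinetically.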
# HCMV antiviral = inhibitors of human cytomegalovirus; HFF cells, HCMV-luciferase reporter, 72 h; stronger effect = lower value; activity change, negative = inhibition, % at 57.5 µM; actives 4.5% (n = 410,000); AID 1259415; in the data active = activity change below about -60%; inconclusive = no clear call, values can overlap the other calls; inactive = above about -39%
#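 Inhibition of viral replication was scored as loss of reporter luminescence in HFFs infected with HCMV-luciferase (MOI 1 PFU/cell) for 72 h; compounds tested at 2 doses, normalized to buffer and Salinomycin controls.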
# Giardia FBPA inh = blocks Giardia fructose-bisphosphate aldolase activity; actives 0.71% (n = 290,000); purified Giardia FBPA; Potency, µM (series often up to 59.6 µM), without a hit: at the top dose activity, negative = inhibition, most hits filed as inhibitors; note: potency is the fitted concentration of half-maximal effect; nearly all actives have a fitted effect of over 55% in size
# Target sequence (A8B2U2 whole entry, looked up): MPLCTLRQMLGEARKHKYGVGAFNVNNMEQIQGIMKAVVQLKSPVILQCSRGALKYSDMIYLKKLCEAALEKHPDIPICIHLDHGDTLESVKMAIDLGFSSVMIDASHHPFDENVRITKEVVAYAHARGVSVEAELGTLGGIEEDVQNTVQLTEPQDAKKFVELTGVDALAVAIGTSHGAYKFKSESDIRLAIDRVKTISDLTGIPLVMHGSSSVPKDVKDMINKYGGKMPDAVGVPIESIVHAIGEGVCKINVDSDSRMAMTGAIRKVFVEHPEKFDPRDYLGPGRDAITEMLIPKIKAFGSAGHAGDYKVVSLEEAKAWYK
#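 Giardia FBPA (40 nM reagent) was preincubated 10 min at RT with compound (up to 57.5 uM final), then substrate plus GAPDH/TPI/NAD/arsenate coupling system with diaphorase/resazurin was added; resorufin fluorescence (525/598 nm) was read after 20 min.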
# Pf growth 96h = P. falciparum growth inhibition at 96 hours; AID 504834; P. falciparum luciferase reporter growth, 96 h; actives 6.9% (n = 320,000); Potency, µM (top dose mostly 28.7 µM), for the others: top-dose activity change, negative = inhibition, most hits filed as inhibitors; note: potency is the fitted concentration of half-maximal effect
#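 P. falciparum expressing integrated firefly luciferase grown in erythrocytes (2% hematocrit, 0.05% parasitemia final) with compounds for 96 hours at 37 C, 5% CO2. Growth inhibition read as loss of luminescence after adding luciferase detection reagent.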
# Pf growth 48h = P. falciparum growth inhibition at 48 hours (one generation); P. falciparum luciferase growth in erythrocytes, 48 h; Potency, µM (doses to about 28.7 µM), for the others: at the top dose activity change, negative = inhibition, usual class: inhibitors; actives 5.9% (n = 310,000); AID 504832; note: potency is the fitted concentration of half-maximal effect
#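 Cell-based growth assay: transgenic P. falciparum expressing firefly luciferase, cultured in red cells within RPMI 1640 containing 0.5% w/v Albumax, 24 mM bicarbonate and gentamycin. A drop in luciferase activity indicates inhibition.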
# * marks the source's active call; other numbers are inactive results; ? = inconclusive; nt = not tested or not shown. Unless noted, calls come from the whole dose curve; as a rule, active = well fitted curve in the direction sought with a large enough effect; inconclusive = small, poorly fitted or top-dose-only effect, or another doubt; inactive = no such curve, though single readings can be large; an effect the other way counts as inactive or inconclusive. % is set by controls: 0 for no effect and ±100 for the full control effect.
SMILES,Sm TGR block,HCMV antiviral,Giardia FBPA inh,Pf growth 96h,Pf growth 48h
COc1ccc(C)cc1NC(=O)c1cn(C)c(=O)c2cc(OC)c(OC)cc12,10.2%,-9.2,nt,nt,nt
CNC(=S)N(Cc1cccs1)Cc1cc2cc(OC)ccc2[nH]c1=O,-1.0%,2.5,0.6%,7.38µM*,?
Fc1ccc(-c2nnc(CSc3nnc4ccccn34)o2)cc1,-10.5%,-0.7,3.8%,128.9%,94.9%
O=C(c1cc(C(F)(F)F)cc(C(F)(F)F)c1)N1CCC2(CCCN(Cc3ccccc3)C2)CC1,nt,nt,7.7%,nt,nt
O=C1c2ccccc2C(=O)C1c1ccc(F)cc1,nt,nt,nt,?,-7.0%
CC1(C)Cc2cccc(OCC(=O)N3CCN(S(=O)(=O)c4ccc(F)cc4)CC3)c2O1,2.3%,20.9,9.8%,9.28µM*,?
CC(=O)c1ccc(N2CCN(C(=O)C3CCN(S(=O)(=O)c4cccs4)CC3)CC2)cc1,1.4%,?,8.8%,54.7%,?
Cn1nc(-c2ccc(OCC(=O)Nc3cccnc3)cc2)c2ccccc2c1=O,0.4%,97.5,-4.1%,31.4%,?
CC(OC(=O)Cc1coc2ccc3ccccc3c12)C(=O)NC(N)=O (stereo not drawn),-29.7%,-29.5,-6.4%,-5.3%,-23.2%
COc1ccc(-n2nc(C(=O)NCC(=O)NCCCN3CCOCC3)c3ccccc3c2=O)cc1,0.6%,37.7,3.4%,0.0%,6.5%
Nn1c(SCC(=O)Nc2ccc(Oc3ccccc3)cc2)nnc1C1CC1,-11.4%,-21.1,-6.4%,?,8.28µM*
Cc1ccc(-c2nn(-c3ccccc3)cc2C(=O)NCC(c2cccs2)N2CCOCC2)cc1 (stereo not drawn),-5.0%,-1.8,nt,?,?
Cc1nc2sc(C(=O)N(C)Cc3ccccc3)c(NC(=O)c3ccccc3)c2c(C)c1Cl,2.1%,6.0,nt,nt,nt
COc1ccc([N+](=O)[O-])cc1NC(=O)Nc1cccc(Cl)c1,1.4%,-61.7*,1.5%,86.7%,9.28µM*
CCC(=O)Nc1cc(-c2nn(C)c(=O)c3ccccc23)ccc1N1CCCCC1,-20.5%,-34.1,0.1%,74.5%,5.22µM*
Cc1ccc(NC(=O)C2CCN(S(=O)(=O)c3ccc4c(c3)CCCN4C(=O)C3CCC3)CC2)cc1,-7.9%,-4.0,nt,nt,nt
CCCCn1c(SCC(=O)NCc2ccco2)nc2ccc(N3CCOCC3)cc2c1=O,28.2µM*,?,?,1.4%,14.7µM*
Cc1c(C(=O)Nc2ccccc2)c2ccc(C(F)(F)F)cc2n1O,nt,-94.6*,nt,nt,nt
CCCOc1ccc(C2C3=C(Nc4nc(N)[nH]c(=O)c42)c2ccccc2C3=O)cc1 (stereo not drawn),3.6%,-67.3*,4.2%,?,?
O=C(OCc1nnc(-c2ccc([N+](=O)[O-])cc2)o1)c1ccc(F)c(S(=O)(=O)N2CCOCC2)c1,0.0%,-67.1*,nt,5.2%,-1.7%
O=C(OCC(=O)c1ccccc1Br)c1ccccn1,-25.1%,69.5,-9.6%,8.28µM*,20.1%
CCNC(=O)C1(C)CCN(C(=O)c2ccc3c(c2)OCO3)C1 (stereo not drawn),nt,-8.5,nt,nt,nt
Cc1ccc2cc3c(N)c(C(=O)Nc4c(C)[nH]c(=O)[nH]c4=O)sc3nc2c1,0.5%,42.0,-13.8%,?,3.2%
O=C(Cc1ccc(-n2cccc2)cc1)NC1CCCCCC1,-0.4%,-0.1,0.5%,14.7µM*,-1.8%
CCC(=O)Nc1ccc(NC(=O)/C=C/c2ccc(Cl)cc2)cc1,1.9%,-15.1,5.7%,9.28µM*,12.8%
SMILES,Sm TGR block,HCMV antiviral,Giardia FBPA inh,Pf growth 96h,Pf growth 48h
CSc1nc2nc3c(cc2c(=O)n1-c1ccccc1C)CCCC3,-4.0%,-91.2*,-22.3%,?,?
CCOC(=O)C1=C(C)N=c2s/c(=C\c3ccc(OCC(=O)O)cc3)c(=O)n2C1c1ccccc1OC (stereo not drawn),-8.8%,-9.9,6.4%,17.8%,1.04µM*
COCCNC(=O)c1cc(-c2ccccc2C)n(CC2CC(c3cccc([N+](=O)[O-])c3)=NO2)n1 (stereo not drawn),nt,18.3,nt,nt,nt
O=[N+]([O-])c1ccc(O)c([N+](=O)[O-])c1,nt,?,22.0%,nt,nt
NS(=O)(=O)c1ccc(-c2ccc(C=O)o2)cc1,-4.9%,?,-0.1%,58.3%,1.5%
CCN1/C(=C/C(=O)c2ccco2)Sc2ccccc21,20µM*,146.4,?,32.2%,0.0%
CSCCC(NC(=O)c1ccco1)C(=O)Nc1ccc(C)c(S(=O)(=O)N2CCOCC2)c1 (stereo not drawn),-15.2%,-10.0,nt,-5.3%,?

# Assay outcomes: PubChem BioAssay, National Center for Advancing Translational Sciences (NCATS)
